# Results as given in PubChem BioAssay AID1745849 (National Center for Advancing Translational Sciences (NCATS), 2022).
# The campaign covered roughly 2,100 compounds. About 320 (15%) were called active. Not shown: some 52% with an inconclusive outcome. The list shows a part of the results. Unmarked numbers belong to inactive results. Calls come from the whole dose curve; as a rule, active = well fitted cell-killing curve with a large enough effect; inconclusive = small, poorly fitted or top-dose-only effect, or effect the other way; inactive = flat fitted curve, though single readings scatter.
# Test: Viability Counterscreen for CMV-Luciferase Assay of Inhibitors of ATXN expression; note: nearly all actives have a fitted effect of over 55% in size
# Conditions: HEK-293 CMV-luciferase cells viability, protease fluorescence, 24 h; series mostly up to 57.5 µM; activity change, negative = cytotoxicity: at the top concentration
# Description: PI: Daniel Scoles Ph.D. University of Utah School of Medicine, Salt Lake City, Utah MLPCN Grant: NS073009 Spinocerebellar ataxia type 2 (SCA2) is a multisystem neurodegenerative disease caused by a dominantly acting mutation leading to expansion of a polyQ domain in the ataxin-2 protein (ATXN2). SCA2 patients develop progressive ataxia and later lose function in other neuronal systems. Prominent parkinsonian signs develop in some patients. Like many neurodegenerative disorders, no symptomatic or disease-modifying treatments are known. The primary objective of the proposed research is to identify compounds inhibiting ATXN2 expression and to test them for efficacy in SCA2 mouse models. We have developed a cell-based assay paired with an in vivo mouse model using identical luciferase expression constructs. This approach takes advantage of an ATXN2-luciferase transgene, with the luciferase gene flanked by the upstream and downstream portions of the ATXN2 gene. Here we describe a 5-7 dose quantitative high thoroughput screen (qHTS) for compounds lowering ATXN2 expression. We screened the NIH Molecular Libraries Small Molecule Repository (MLSMR) and NCGC's mechanistically annotated (MIPE) and drug repurposing (NPC) collections of compounds for lowering expression of an ATXN2-luciferase reporter in HEK-293 cells. The assay is a multiplexed cell viability assay to ensure target reduction in the absence of cytotoxicity. Secondary qHTS assays included a CMV-luciferase reporter expressed in HEK-293 cells as well as a biochemical assay using recombinant luciferase to detect inhibitors of the reporter enzyme. Compounds that inhibit ATXN2 expression but is not cytotoxic were selected for confirmatory and secondary screens.
# PROTOCOL TABLE (as described by Inglese J, Shamu CE and Guy RK. 2007) SEQUENCE No. (e.g., 1, 2, 3, etc.); […] (e.g., Cells, Incubation, Reagent, etc.); VALUE; DESCRIPTION. 1; Cells; 4 uL; white, solid bottom, 1536-well Greiner assay plate. 2; Incubation; 2 hr; 37 degree C in 5% humidified CO2. 3; Compounds; 23 nL; Kalypsis pintool (Wako USA) equipped with a 1536-well pin head. 4; Incubation; 24 hr; 37 degree C in 5% humidfified CO2. 5; Reagent; 1 uL; Gly-Phe-7-Amino-4-trifluoromethylcoumarin. 6; Incubation; 30 min; 37 degree C in 5% humidfified CO2. 7; Detection; Fluorescence; Viewlux plate reader (PerkinElmer). 8; Reagent; 3 uL; SteadyGlo luciferase solution (Promega). 9; Incubation; 5 min; room temperature. 10; Detection; Luminescence; ViewLux plate reader (PerkinElmer). NOTES (numbers refer to Sequence numbers above) 1. HEK-293 cells expressing CMV-luciferase reporter (designated as SC cells) were suspended in phenol-red free DMEM and dispensed in assay plates using a Multidrop Combi dispenser (Thermo Fisher Scientific). 2. Assay plates were incubated. Evaporation was prevented by covering assay plates with metal lids containing holes to allow gas diffusion. 3. Compounds were added in a dose response manner with the final concentrations of 57, 11.4, 2.28, 0.46, 0.091, 0.018, 0.0037 uM. Vehicle-only plates, with DMSO being pin-transferred to columns 5-48, were inserted uniformly at the beginning and the end of each library to monitor and record any shifts in assay performance. 5. 125 uM Gly-Phe-7-Amino-4-trifluoromethylcoumarin (MP Biomedicals) working concentration was used at a final concentration of 25 uM. 7. To assess cell viability; the assay plates were read using the ViewLux high-throughput CCD imager (PerkinElmer), wherein single end-point fluorescence measurement was acquired (excitation 405/10; emission 540/25 nm). 8. Detection reagent SteadyGlo Luciferase (Promega) was added to the assay plate. 10. Luminescence is then measured on the ViewLux imager equipped with a clear emission filter using a 2 sec exposure. […]
# % is set by controls: 0 for no effect and ±100 for the full control effect; potency is the fitted concentration of half-maximal effect.
Structure (SMILES),Potency,"activity change, negative = cytotoxicity"
COC1C(O)C(C)OC(OC2C(Oc3cccc4c(O)c5c(=O)oc6ccc(C)c7c(=O)oc(c34)c5c67)OC(C)C(O)C2O)C1O (centres undefined),,7.77% [at 11.4 µM]
C[C@]12CC[C@H](O)C[C@H]1CC[C@@H]1[C@@H]2CC[C@]2(C)[C@@H](C3=CC(=O)OC3)CC[C@]12O,794 nM (active),
C[C@]12CCC3C(CCC4=CC(O)CC[C@@]43/C=N/O)C1(O)CCC2C1=CC(=O)OC1 (some centres undefined),1410 nM (active),
CC1CC(C)CC(C)C(O)C(C#N)=CC=CCC(C2CCCC2C(=O)O)OC(=O)CC(O)C(C)C1 (centres undefined),398 nM (active),
C[C@H]1CCC[C@H](O)CCCCCc2cc(O)cc(O)c2C(=O)O1,,-5.55% [at 11.4 µM]
C[C@H]1[C@@H](OS(=O)(=O)O)C[C@@H]2C[C@H]([C@@H](O)c3cc(=O)[nH]c(=O)[nH]3)NC3=NC[C@H]1N32,12600 nM (active),
O=C1NC(=O)C2(CCCc3ccc(N(CCCl)CCCl)cc32)N1 (centres undefined),11200 nM (active),
COC(=O)C(O)(c1ccc(NC(=S)NC(=O)c2ccc(Cl)cc2Cl)c(C)c1)C(F)(F)F (centres undefined),,1.53% [at 11.4 µM]
CCC(C)N1C(=O)/C(=C\c2cnc(N(C)C)nc2)C(=O)NC1=S (centres undefined),,2.18%
COc1ccc2c(c1)C(c1ccc(N(CCCl)CCCl)cc1)=NCC2,,-25.6%
CC[C@@]1(O)C(=O)OCc2c1cc1n(c2=O)Cc2cc3c(NC(=O)CN)cccc3nc2-1,,25.7% [at 11.4 µM]
C[C@@H]1C[C@@H]([C@H](O)CC2CC(=O)NC(=O)C2)C(=O)[C@@H](C)C1,1780 nM (active),
CC12CCC(O)CC1CCC1C2CCC2(C)C(C3=CC(=O)OC3)C(O)CC12O (centres undefined),7940 nM (active),
CC1OC(OC2C(O)CC(OC3C(O)CC(OC4CCC5(C)C(CCC6C5CCC5(C)C(C7=CC(=O)OC7)C(O)CC65O)C4)OC3C)OC2C)CC(O)C1O (centres undefined),251 nM (active),
CC(=O)OC1CC2(O)C3CCC4CC(O)CCC4(C)C3CCC2(C)C1C1=CC(=O)OC1 (centres undefined),501 nM (active),
O=C(CSC1c2ccccc2-c2ccccc21)N/N=C/c1ccccc1O,3550 nM (active),
CC(C)CNc1c2c(nc3ccccc13)CCC2,,-29.7% [at 11.4 µM]
CCCCCCC(=O)N/N=C/c1c(O)n(CCCC)c(=S)[nH]c1=O,,-24.1%
CCC(C)(O)C(=O)OC1C(=O)OC2CC3C(C)=CC(=O)C(O)C3(C)C3C4(O)OCC23C1C(C)C4O (centres undefined),316 nM (active),
CSCCC(c1nnnn1-c1c(C)cccc1C)N1CCC2(CC1)C(=O)NCN2c1ccccc1 (centres undefined),28200 nM (active),
CCCCCn1c(=O)c(C(=O)NCc2ccccn2)c(O)c2ccccc21,,-15.5% [at 11.4 µM]
CC(=NCCc1c[nH]c2ccccc12)c1c(O)n(Cc2ccccc2)c(=O)[nH]c1=O,,-2.48%
Cc1ccc(/C=C2\C(=O)NC(=S)N(c3ccccc3F)C2=O)s1,3980 nM (active),
C=CCCC[C@@H]1OC(=O)CNC(=O)C([C@@H](C)CC)NC(=O)[C@@H]2CCCN2C(=O)C([C@@H](C)CC)OC(=O)[C@H](Cc2ccccc2)N(C)C(=O)[C@H](C(C)C)NC(=O)C1(C)C (some centres undefined),3550 nM (active),
COc1ccc(CCNCc2ccc(F)cc2)cc1OC,,-21.2% [at 11.4 µM]
C[C@H]1CCC[C@@H](O)CCC/C=C/c2cc(O)cc(O)c2C(=O)O1,1580 nM (active),
CCCCCCC(=O)N/N=C/c1c(O)n(CCc2ccccc2)c(=O)[nH]c1=O,8910 nM (active),
CN1C2CCC1/C(=C/c1ccccn1)C(=O)/C2=C\c1ccccn1,708 nM (active),
CCCCCOc1ccc(C)cc1CN(CCCl)CCCl,22400 nM (active),
